Measured values: PubChem BioAssay AID652054 (National Center for Advancing Translational Sciences (NCATS), 2013)
Among all 360,000 compounds or so, about 9,100 (2.5%) were called active. About 4% were inconclusive and are not listed. No stated cut-off is given here; in the data, active means max response below about -50%; inconclusive means no clear call, values can overlap the other calls; inactive means above that. The sample as a whole holds a higher share of actives than the screen did.

The compounds below were run against D(3) dopamine receptor (Homo sapiens) (UniProt P35462) (assay: qHTS of D3 Dopamine Receptor Antagonist: qHTS). Conditions: D3R cells, DiscoveRx beta-arrestin luminescence, antagonist mode; stronger effect = lower value.
Sequence of D(3) dopamine receptor (Homo sapiens) (P35462 whole entry, looked up): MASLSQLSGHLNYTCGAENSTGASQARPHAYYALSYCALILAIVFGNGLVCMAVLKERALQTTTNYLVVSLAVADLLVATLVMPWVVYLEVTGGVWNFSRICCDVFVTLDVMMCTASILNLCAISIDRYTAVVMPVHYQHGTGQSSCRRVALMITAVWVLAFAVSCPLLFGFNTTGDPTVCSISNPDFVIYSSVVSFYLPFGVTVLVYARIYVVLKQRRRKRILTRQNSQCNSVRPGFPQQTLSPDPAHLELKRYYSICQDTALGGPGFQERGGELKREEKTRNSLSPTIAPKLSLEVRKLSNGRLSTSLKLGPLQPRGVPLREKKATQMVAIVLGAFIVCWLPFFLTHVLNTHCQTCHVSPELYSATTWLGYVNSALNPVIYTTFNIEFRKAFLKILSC
In short: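 Cells expressing the human receptor were seeded at 1500 cells/well, incubated overnight at 37 degrees C in 5% CO2, then exposed to library compounds with dopamine controls for 90 minutes at 37 degrees C before luminescent detection.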
On the % scale 0 is the no-effect control and ±100 the full control effect.

Max response, negative = inhibition, active:
Cc1ccc(OCCCCN2CCCCC2)c(Br)c1 -102%, COc1ccc(-c2cc(C(F)(F)F)nc(S(C)(=O)=O)n2)cc1OC -72.7%, C/C(=N\NS(=O)(=O)c1cccc([N+](=O)[O-])c1)c1cc2ccccc2o1 -65.1%, Oc1ccccc1CN1CCN(C(c2ccccc2)c2ccccc2)CC1 -76.9%, Cc1ccc(OCC(O)CN2CCN(CC(O)COc3ccc(C)cc3Cl)CC2)c(Cl)c1 (centres undefined) -59.6%, COc1cnc(-c2ccccn2)nc1Oc1ccc(C(C)(C)C)cc1 -52.8%, Cc1ccc(CN2CCN(c3ccccc3Cl)CC2)o1 -75.6%, O=C1C=C(c2cccc(Cl)c2O)C[C@@H](c2ccc(F)cc2)C1 -58.3%

Max response, negative = inhibition, inactive:
O=C(Nc1ccc(C(=O)O)cc1)/C(=C/c1ccc([N+](=O)[O-])cc1)NC(=O)c1ccccc1 -12.4%, COc1cccc(-c2cnc3c(NC(C)=O)cc(-c4cc(F)ccc4OC)cn23)c1 -14.2%, CCCCCc1c(-c2ccc(OC)c(OC)c2)ncn1CCc1ccccc1OC -3.21%, CCCCCc1c(Cc2ccccc2)ncn1CCc1ccccc1OC -13.9%, CCc1nnc(NC(=O)c2ccco2)s1 -7.74%, COc1cccc(CNC(=O)Cc2csc(Nc3nc(=S)[nH]c4ccccc34)n2)c1 11.5%, OC(COc1ccc2c(c1)CCC2)CN1CCN(c2cccc(Cl)c2)CC1 (centres undefined) 0%, COc1ccc(N2CCN(CCNC(=O)Nc3cc(Cl)ccc3Cl)CC2)cc1 -2.75%, CO[C@@H]1CN(C)C(=O)c2cc(NC(=O)Nc3cc(F)ccc3F)ccc2OC[C@H](C)N(C(=O)c2ccccn2)C[C@@H]1C -21.4%, CCOC(=O)[C@]12CCCC=C1N(CCC1=CCCCC1)C(=O)[C@H](CC(=O)NCCCOC)C2 7.2%, CSC1=NN(c2ccccc2)CN(c2ccccc2)N1C -6.6%, COc1ccccc1C(=O)NCCC(=O)NC1=NCCS1 0%, O=C(NCc1ccccc1)C1c2ccccc2OCC(=O)N1C1CC1 (centres undefined) 3.07%, O=C(NCc1ccc2c(c1)OCO2)c1ccc(Cl)s1 -10.3%, CCCc1c(C)nc2scc(-c3ccc(Cl)cc3)n2c1=O 3.72%, COC(=O)c1nc(NC(=O)c2ccccc2)n[nH]1 24.5%, Cc1cccc(N2C(=O)CC(SC(N)=Nc3ccccc3)C2=O)c1 (centres undefined) -1.29%, COc1ccc(S(=O)(=O)N[C@@H]2C=C[C@@H](CC(=O)N3CCc4ccccc4C3)O[C@@H]2CO)cc1 -0.0851%, CCN(CC)C(=O)CC(c1ccc2c(c1)OCO2)c1c(OC)cc(OC)c2c(-c3ccccc3)cc(=O)oc12 (centres undefined) 0.75%, CC1(C(=O)Nc2cccc(Oc3ccccc3)c2)CCN1Cc1ccccc1Cl (centres undefined) 11.7%, CC(=O)c1cccc(-c2cnc3c(NC=O)cc(-c4ccccc4Oc4ccccc4)cn23)c1 31%, COc1cccc(OC)c1C(=O)N1CCN(Cc2ccccc2F)CC1 -6.64%, CC1(C)CN(CCc2ccccc2)C(=O)[C@H]1CC(=O)Nc1ccc(Br)cc1 -16%, Cc1cccc(NC(=S)NCc2ccc3[nH]c4c(c3c2)CCCC4)c1 -3.36%, Cn1c(=O)n(C)c2cc(S(=O)(=O)N3CCCc4ccccc43)ccc21 5.19%, CC(C)CN1C(=O)CN(S(C)(=O)=O)CC1(C)C(=O)NCc1ccccc1 (centres undefined) 18.8%, O=C(CSc1ccc(-c2ccccc2)nn1)NCC1CCCO1 (centres undefined) -1.73%, CC1(C(=O)NS(=O)(=O)c2ccc(Cl)cc2)CCN1C(=O)CC1CCCC1 (centres undefined) -16%, CCC(=O)Nc1sc(C(=O)Nc2ccccc2)c(C)c1C(=O)OC 31.4%, COc1cc(NS(=O)(=O)c2ccc3ccccc3c2)c2ncccc2c1 -25.7%, CCOCC(=O)Nc1ncc(S(=O)(=O)c2ccc([N+](=O)[O-])cc2)s1 8.75%, Cc1ccc(NC(=O)COC(=O)CN2CCSC2=O)cc1F 37.5%, Cc1c(NS(=O)(=O)c2ccc(NC3CCCC3)c([N+](=O)[O-])c2)c(=O)n(-c2ccccc2)n1C -21.5%, CC(=O)Nc1cccc(-c2cc(NC=O)c3ncc(-c4ccc(F)c(Cl)c4)n3c2)c1 58.6%, CC(=O)Nc1cccc(-c2cc3nc(NCc4cccnc4)n(C)c(=O)c3s2)c1 17.6%, COc1ccc(CCCNC(=O)C2Cc3c(-c4cccc(C(N)=O)c4)ccnc3O2)cc1 (centres undefined) 2.06%, CC(=O)N1Cc2cc(C(=O)NCc3cccc(F)c3)nc(-c3cccc(C4=CCCCC4)c3)c2[C@H]1CCO 40.6%, CCCCCOc1ccc(/C=C/C(=O)NCCc2nc3ccccc3[nH]2)cc1OC 53.6%, CCN(CC)C(=O)C(C)N1c2cccc3cccc(c23)S1(=O)=O (centres undefined) -22.2%, N#CCCC(C#N)(c1cccnc1)N1CCOCC1 (centres undefined) -3.79%, CCc1nc2c(OCCOc3ccc(F)cc3)cccn2c1N(C)C(=O)c1ccccc1F 9.16%, COc1ccc2c(c1)CCCO[C@]21O[C@H](CCO)C[C@H](O)[C@H]1O -5.1%, CCOC(=O)c1c(S(=O)(=O)NCC(=O)Nc2ccc(C)cc2)c(C)n(C)c1C -0.327%, CC(=O)Nc1cccc(-c2ccnc3c2CC(C)(C(=O)NCc2ccccc2)O3)c1 (centres undefined) 0%, C[C@@H]1CN([C@H](C)CO)C(=O)CCCn2cc(nn2)CO[C@H]1CN(C)S(C)(=O)=O 12.7%, COc1ccc(NC(=O)CCCOc2ccc(C(C)=O)cc2)cc1S(=O)(=O)N1CCCCC1 -5.42%
